# Measured values from PubChem BioAssay AID504834 (National Center for Advancing Translational Sciences (NCATS), 2011).
# The campaign covered roughly 320,000 compounds. About 22,000 (6.9%) were called active. Where a call stands in place of a potency, no number is given. Another 27% or so got no clear call; they are omitted. For the sample, actives were picked, then their nearest neighbours and some compounds at random. A number with no mark means an inactive call. The call rests on the fitted dose curve; in most records, active means well fitted inhibition curve with a large enough effect; inconclusive means small, poorly fitted or top-dose-only effect, or another doubt; inactive means no such curve, though single readings can be large or run the other way.
# Assay: Primary qHTS for delayed death inhibitors of the malarial parasite plastid, 96 hour incubation
# Conditions: P. falciparum luciferase reporter growth; series mostly up to 28.7 µM
# Procedure, shortened: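 Erythrocytes infected with luciferase-expressing P. falciparum were dispensed at 2% hematocrit and 0.05% parasitemia (final), then incubated with compounds 96 hours at 37 C in 5% CO2. Luminescence after detection reagent addition reported growth.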
# Potency means the concentration at half of the fitted maximal effect.
Structure (SMILES),Potency,"activity change, negative = inhibition"
Cc1ccc(F)cc1NC(=O)c1cccc(N(C)C)c1,11.7 µM (active),–
CCN(CC)S(=O)(=O)c1ccc(N2CCOCC2)c(NC(=O)C2COc3ccccc3O2)c1 (stereo unspecified),inactive,–
COc1ccc(-c2n[nH]c3c2CN(C(=O)c2ccc(F)cc2)CC3)cc1,inactive,–
CCC(=O)c1ccc(OCC(=O)N(CC)CC2COc3ccccc3O2)cc1 (stereo unspecified),inactive,–
COc1ccc(C2NC(=O)c3ccccc3N2)cc1 (stereo unspecified),inactive,–
Cc1cccc(OCC(=O)NC(=S)Nc2ccccc2N2CCOCC2)c1,inactive,–
Cc1csc2nc(COC(=O)c3cccc(N(C)C)c3)cc(=O)n12,inactive,–
C=CCn1c(SCC(=O)NCCCO)nc2sc3c(c2c1=O)CCC3,inactive,–
CCOC(=O)c1c(NC(=O)CSc2nnc(Cc3csc(N)n3)n2C)sc(C)c1C,inactive,–
Cc1ccc2nc(Nc3ccccc3)cc(C)c2c1,inactive,–
Cc1ccc(CN2C(=O)CCC2C(=O)NCCCN2CCCCC2C)cc1 (stereo unspecified),inactive,–
CCOC(=O)C1CCN(C(=O)Nc2cccc(OC)c2)CC1,inactive,–
CCCn1c(C(O)c2ccc(OCC)cc2)nc2ccccc21 (stereo unspecified),inactive,–
Cc1cc(C)c(C(=O)CSc2nc(C)cc(=O)[nH]2)c(C)c1,inactive,–
Nn1c(SCC(=O)Nc2nccs2)nnc1-c1ccco1,inactive,–
OCC1(CCc2ccccc2)CCN(Cc2ccc3nsnc3c2)CC1,11.7 µM (active),–
OC(c1nc2ccc(F)cc2[nH]1)C(O)c1nc2ccc(F)cc2[nH]1 (stereo unspecified),inactive,–
O=C(Nc1cccc(F)c1)NC1CCCCCCC1,inactive,–
CS(=O)(=O)N1CCN(c2ccc(C(=O)NC3C4CC5CC(C4)CC3C5)cc2[N+](=O)[O-])CC1 (stereo unspecified),9.28 µM (active),–
COc1cc(C2C(C#N)=C(C)NC3=C2C(=O)CC(C)(C)C3)ccc1O (stereo unspecified),inactive,–
O=C(CNC(=O)c1ccc(Br)o1)Nc1ccccc1,13.1 µM (active),–
Cc1cc(C)cc(OCC(=O)OCC(=O)NC2CCCC2)c1,inactive,–

Structure (SMILES),Potency,"activity change, negative = inhibition"
Cn1c(=O)[nH]c(=O)c2c1nc(N(CCO)Cc1ccccc1)n2Cc1ccccc1Cl,inactive,–
N#Cc1c(C(F)(F)F)cc(-c2cccs2)nc1N1CCCCC1,10.4 µM (active),–
CC(C)(C)C1C/C(=C/c2ccco2)C(=O)/C(=C/c2ccco2)C1 (stereo unspecified),13.1 µM (active),–
CC(=O)Nc1cccc(NC(=O)c2ccc3c(c2)CCN3S(C)(=O)=O)c1,inactive,–
CC(C)CC(O)C1CCN(C(=O)CCc2nnc(-c3ccc4c(c3)OCO4)o2)CC1 (stereo unspecified),inactive,–
COc1ccccc1CCNS(=O)(=O)c1cn(C)nc1C,inactive,–
O=C(NCCc1ccc(F)cc1)c1ccc2nccnc2c1,inactive,–
COc1ccc2c(c1OC)C(=O)N(c1ccc(O)cc1)C2,inactive,–
CCOC(=O)c1ccc(NC(=O)CNC(=O)c2ccco2)cc1,inactive,–
CCCNC(=O)NCc1ccc(N2CCCC2=O)cc1,inactive,–
O=S(=O)(NC1CC2CCC1C2)c1ccc(Cl)cc1 (stereo unspecified),inactive,–
O=C(O)c1cc([N+](=O)[O-])c(Nc2cccc3ccccc23)c([N+](=O)[O-])c1,3.29 µM (active),–
CCCOC(=O)c1[nH]c2c(c1C)C(=O)CC(c1cc(OC)c(OC)c(OC)c1)C2 (stereo unspecified),11.7 µM (active),–
CCOC(=O)C1CCCN(C(=O)CN(c2ccc(OC)cc2)S(=O)(=O)c2c(C)noc2C)C1 (stereo unspecified),inactive,–
Cc1c(Cl)cccc1NC(=O)CCC(=O)N/N=C/c1ccco1,inactive,–
O=C(Nc1cccc(C(F)(F)F)c1)c1cnccn1,inactive,–
Cc1sc(NC(=O)C2=COCCO2)c(C#N)c1C,inactive,–
O=C(O)c1ccc(S(=O)(=O)N2CCOCC2)o1,inactive,–
Cc1csc2nc(O)c(C(=O)NCCN3CCOCC3)c(=O)n12,inactive,–
CCOC(=O)N1CCN(S(=O)(=O)c2ccc(Br)cc2)CC1,inactive,–
Cc1ccc2c(c1)N(CC(=O)NCCCN1CCCCC1)C(=O)c1cccnc1O2,9.28 µM (active),–
Cc1sc2nc(SCC(N)=O)n(C)c(=O)c2c1C,inactive,–

Structure (SMILES),Potency,"activity change, negative = inhibition"
CCN(CC(=O)Nc1c(F)cccc1F)C(=O)C1CCC1,inactive,–
CC(C)c1ccc(NC(=O)COC(=O)c2ccc(CN3CCCC3=O)cc2)cc1,inactive,–
COCCn1cnc2c1c(=O)n(CC(=O)NN)c(=O)n2Cc1ccccc1,inactive,–
COc1cc(OC)c2ccc(=O)oc2c1C(CCN1CCN(c2ccccc2)CC1)c1ccc2c(c1)OCO2 (stereo unspecified),9.28 µM (active),–
CCOc1ccc(NC(=O)Nc2ccc(N(C)C(C)=O)cc2)cc1,16.5 µM (active),–
Cc1ccc(SCc2c(C(=O)N/N=C/c3cccnc3)nnn2-c2nonc2N)cc1,inactive,–
Cc1ccc(C)c(S(=O)(=O)Nc2cc(C)on2)c1,inactive,–
NC(=O)c1ccsc1NC(=O)COC(=O)Cc1n[nH]c(=O)c2ccccc12,inactive,–
CC1CCN(C(=S)NC(=O)c2ccccc2Br)CC1,inactive,–
CCn1c(C)cc(=O)cc1-c1ccc(Cl)cc1,inactive,–
Cc1ccccc1CNC(=O)CCC(=O)N1Cc2ccccc2Oc2ncccc21,11.7 µM (active),–
CCC(C(=O)OC)n1cnc2c(oc3ccccc32)c1=O (stereo unspecified),inactive,–
O=C(CNC(=O)[C@@H]1Cc2ccccc2CN1)NC1CCCCC1,inactive,–
CC(=O)c1ccc(S(=O)(=O)N2CCC3(CC2)OCCO3)cc1,inactive,–
O=C1/C(=C/c2ccc(F)cc2)SC(=S)N1CCCC(=O)N1CCCCC1CCO (stereo unspecified),6.57 µM (active),–
COc1cc(/C=C(\C#N)c2nc3ccccc3[nH]2)ccc1O,inactive,–
COc1ccc(Cn2nnc3c(=O)[nH]c(C4CCN(C(=O)c5ccccc5Cl)CC4)nc32)cc1,inactive,–
CCn1ccnc1CNC(=O)CC1C(=O)NCCN1CCCc1ccccc1 (stereo unspecified),inactive,–
CCN(C(=O)c1ccc(Br)cc1)c1ccccc1,inactive,–
CCCOc1ccc(NC(=O)CC2C(=O)N(C)C(=S)N2Cc2ccc3c(c2)OCO3)cc1 (stereo unspecified),0.329 µM (active),–
COC(=O)C1CCN(C(=O)c2ccc3oc(Cc4ccc(Cl)cc4)nc3c2)CC1,inactive,–
Cc1nc(C)c(-c2nnc(-c3cccc(S(=O)(=O)N(C)C)c3)o2)cc1C(=O)NN,inactive,–

Structure (SMILES),Potency,"activity change, negative = inhibition"
Cc1ccc(S(=O)(=O)N2CCC(Oc3ccc(-n4cnnn4)cc3)CC2)cc1,inactive,–
COc1ccccc1C(=O)NC(CCSC)C(=O)NNC(=O)c1csc(N2CCOCC2)n1 (stereo unspecified),inactive,–
COc1cccc(C(=O)Nc2nnc(S(=O)(=O)N(C)c3ccccc3)s2)c1,inactive,–
CN1CCC(CN)(N2CCN(c3ccccc3)CC2)CC1,11.7 µM (active),–
Cc1cccn2c(=O)c3cc(C#N)c(=O)n(CCCN4CCOCC4)c3nc12,2.62 µM (active),–
Cc1ccc(C2Nc3cccc4cccc(c34)N2)cc1,inactive,–
NC(=O)Cc1ccc2c(c1)[nH]c1ccccc12,inactive,–
COc1ccc2ccn(C)c2c1,inactive,–
COc1ccc(N2C(=O)C3CCCN3C2c2cccc(OC)c2)cc1 (stereo unspecified),inactive,–
CCC(C)N(C(=O)CSc1ncnc2c1cnn2-c1ccccc1)C1CCS(=O)(=O)C1 (stereo unspecified),inactive,–
Cc1cc(C(=O)OCC(=O)Nc2nccs2)c2ccccc2n1,inactive,–
CSc1nsc(SCC(=O)Nc2cc(C(=O)O)ccc2C)n1,inactive,–
O=C(Nc1ccc(Cl)cc1)Nc1nnc(/C=C/c2ccccc2)s1,13.1 µM (active),–
CC(C)(C)c1ccc(CN2C(=O)c3ccccc3S2(=O)=O)cc1,inactive,–
CSc1ccc(NC(=O)/C=C/C(=O)O)cc1,inactive,–
COc1ccc(CCN2CNc3c(c(=O)n(C)c(=O)n3C)C2)cc1OC,13.1 µM (active),–
COCCn1c(CN(Cc2ccccc2)Cc2ccccc2)nc2c1c(=O)n(C)c(=O)n2C,2.94 µM (active),–
COc1ccc(C(=O)n2nc(C)c(Br)c2C)cc1OC,inactive,–
O=c1c2cc([N+](=O)[O-])ccc2nc2n1CCC2,inactive,–
COc1cccc(S(=O)(=O)NCc2ccc(C(=O)NCc3ccccn3)cc2)c1,2.94 µM (active),–
O=C(COc1ccc2c3c(c(=O)oc2c1)CCC3)NC1CCCCC1,inactive,–
COc1ccc(CCNC(=O)c2nnc(CS(=O)(=O)c3ccccc3)o2)cc1OC,inactive,–

Structure (SMILES),Potency,"activity change, negative = inhibition"
CC(=O)Nc1ccc(NC(=O)CCCNC(=O)c2ccc(Cl)cc2)cc1,inactive,–
Nc1cc(N)nc(SCc2ccc(Cl)cc2)n1,inactive,–
CCCc1nn(C)c2c(=O)[nH]c(-c3cc(S(N)(=O)=O)ccc3OCC)nc12,inactive,–
CC1=C(C(N)=O)C(c2ccc(F)cc2)n2nc(CCCO)nc2N1 (stereo unspecified),inactive,–
COc1ccc(-c2cn3cccnc3n2)cc1,–,-27.3% [at 5.75 µM]
O=C(/C=C/Nc1ccccc1OC(F)(F)F)C(F)(F)F,inactive,–
O=C(CCNC(=O)c1ccccc1)Nc1nc2ccccc2s1,inactive,–
COc1cccc(N(CC(=O)NC2CCCC2)C(=O)Cn2nnc(-c3ccc(C)o3)n2)c1,11.7 µM (active),–
COc1ccc(-n2ncc3c2CC(C)(C)CC3NC(=O)CCc2c(C)noc2C)cc1 (stereo unspecified),inactive,–
Cc1ccc(S(=O)(=O)N2CCCCC2)cc1NC(=O)c1cccnc1,inactive,–
CC(C)C(=O)Nc1ccc2c(c1)oc1ccccc12,inactive,–
O=C(CN1CCN(Cc2ccccc2)CC1)NC(c1ccccc1)c1ccccc1,14.7 µM (active),–
COCC(=O)Nc1c(C(=O)N2CCCC2)oc2ccccc12,inactive,–
COc1ccc(C2(C)NC(=O)N(CC(=O)c3ccc4c(c3)OCO4)C2=O)cc1 (stereo unspecified),inactive,–
CCOc1ccccc1NC(=O)C1CCCN(S(=O)(=O)c2ccccc2)C1 (stereo unspecified),inactive,–
CCOc1ccc(C(=O)Nc2cccc(SC)c2)cc1,inactive,–
CN(C)S(=O)(=O)c1cccc(NC(=O)Cc2ccsc2)c1,inactive,–
Cc1cc(C(F)(F)F)nn1CC(=O)N1CCCC1,inactive,–
